For 38 compounds, cytotoxicity call results are on record in the antibiotic and cytotoxicity screens of Wong et al. (2023).

SMILES strings stand for the structures. Among all 39,000 compounds or so, about 3,300 (8.5%) were called active. What follows is part of a selection rich in actives, with near analogues and random picks from the rest.

The subject of the experiment is HepG2. The experiment in a line: cytotoxicity call (relative viability < 0.9). To be noted: 10 µM.
For the compound `O=C1O[C@H](c2ccccc2)[C@H](c2ccccc2)N2[C@H]1[C@@H](C(=O)N1CCN(c3ncccn3)CC1)[C@]1(C(=O)Nc3ccc(C#CC4(O)CCCCCC4)cc31)[C@H]2c1ccc(OCCO)cc1`, the cytotoxicity call is “inactive”. As to `C[C@H]1CN([C@@H](C)CO)C(=O)Cc2cc(NC(=O)Nc3ccc(C(F)(F)F)cc3)ccc2O[C@@H]1CN(C)C(=O)Nc1ccc2c(c1)OCO2`, the cytotoxicity call is “inactive”. For `C[C@@H]1CCCCO[C@@H](CN(C)Cc2ccc(Cl)c(Cl)c2)[C@@H](C)CN([C@@H](C)CO)C(=O)c2cc(NC(=O)Cc3ccccc3)ccc2O1` the value was “inactive”. For the compound `C[C@@H]1CCCCO[C@@H](CN(C)S(=O)(=O)c2cccs2)[C@H](C)CN([C@@H](C)CO)C(=O)c2cc(NC(=O)Cc3ccccc3)ccc2O1`, the cytotoxicity call was “inactive”. The value for `c1ccc(-c2cc(-c3nc4ccccc4[nH]3)c3ccccc3n2)cc1` was “inactive”. For the compound `C[C@H](CO)N1C[C@H](C)[C@@H](CN(C)S(=O)(=O)c2cccs2)Oc2ccc(NC(=O)Cn3cnnn3)cc2C1=O`, the cytotoxicity call was “inactive”. For `CCc1nc(C(N)=O)c(Nc2ccc(N3CCC(N4CCN(C)CC4)CC3)c(OC)c2)nc1NC1CCOCC1`, the cytotoxicity call is “active”. `Nc1ncnc2c1ncn2[C@@H]1O[C@H](COP(=O)(O)O)[C@@H](O)[C@H]1O`: the cytotoxicity call was “inactive”. Consider `CCS(=O)(=O)N1C[C@]2(CN(Cc3ccc4c(c3)OCO4)[C@H](CO)c3c2c2ccc(cc2n3C)OC)C1`, for which the cytotoxicity call is “inactive”. With `C[C@H](CO)N1C[C@H](C)[C@@H](CN(C)S(C)(=O)=O)Oc2ccc(NS(=O)(=O)c3ccc(F)cc3)cc2C1=O`, the cytotoxicity call was “inactive”.

For `CO[C@H]1CN(C)C(=O)c2cc(NC(=O)Nc3ccccc3F)ccc2OC[C@@H](C)N(CCC(F)(F)F)C[C@@H]1C`, the cytotoxicity call is “inactive”. In the case of `C[C@H](CO)N1C[C@H](C)[C@@H](CN(C)C(=O)c2cnccn2)Oc2ncc(-c3cccc(C#N)c3)cc2C1=O`, the cytotoxicity call is “inactive”. As to `C[C@H](CO)N1C[C@H](C)[C@H](CN(C)C(=O)NC2CCCCC2)OCCCC[C@H](C)Oc2ccc(NC(=O)Nc3ccc(C(F)(F)F)cc3)cc2C1=O`, the cytotoxicity call is “active”. The value for `C[C@@H]1CN([C@@H](C)CO)C(=O)c2cccc(NS(=O)(=O)c3cccs3)c2O[C@H]1CN(C)S(=O)(=O)c1ccccc1` was “inactive”; that for `Cc1ccc(S(=O)(=O)N(C)C[C@H]2Oc3ccc(NS(C)(=O)=O)cc3C(=O)N([C@H](C)CO)C[C@@H]2C)cc1` was “inactive”; that for `C[C@H](CO)N1C[C@H](C)[C@@H](CN(C)C(=O)Nc2ccc3c(c2)OCO3)Oc2ccc(NS(C)(=O)=O)cc2C1=O` was “inactive”. The value for `C[C@@H]1CN([C@H](C)CO)C(=O)c2cccc(NC(=O)Nc3ccc(C(F)(F)F)cc3)c2O[C@@H]1CN(C)C(=O)Nc1ccc2c(c1)OCO2` was “inactive”; that for `O=C(O)CCN1CCCC1=O` was “inactive”.

For the compound `COc1ccc2c3c([nH]c2c1)[C@@H](CO)N(C[C@]13CN(CC2CCCCC2)C1)C(=O)Nc1cccc(c1)F`, the cytotoxicity call was “active”.

Take `C[C@@H]1CCCCO[C@@H](CN(C)Cc2ccc(Cl)c(Cl)c2)[C@@H](C)CN([C@@H](C)CO)C(=O)c2cc(NC(=O)Nc3ccc(C(F)(F)F)cc3)ccc2O1`: the cytotoxicity call was “inactive”. Turning to `C[C@H]1CN([C@@H](C)CO)C(=O)c2cc(NC(=O)Nc3cccc4ccccc34)ccc2O[C@@H]1CN(C)Cc1ccccc1`, the cytotoxicity call was “inactive”.

Regarding `CC(C)NC(=O)Nc1ccc2c(c1)C(=O)N([C@H](C)CO)C[C@H](C)[C@H](CN(C)C(=O)C1CCCCC1)OCCCC[C@@H](C)O2`, the cytotoxicity call was “inactive”. As to `C[C@@H]1CN([C@@H](C)CO)C(=O)c2cc(NC(=O)Nc3ccc(F)cc3)ccc2O[C@@H]1CN(C)Cc1ccc(C(=O)Nc2ccccc2N)cc1`, the cytotoxicity call is “inactive”. For `C[C@H](CO)N1C[C@H](C)[C@H](CN(C)Cc2ccc(-c3ccccc3)cc2)Oc2ccc(NC(=O)Cc3ccccc3)cc2C1=O`, the cytotoxicity call is “active”. In the case of `C[C@H](CO)N1C[C@H](C)[C@@H](CN(C)C(=O)Nc2ccccc2)Oc2ccc(NC(=O)Cn3cnnn3)cc2C1=O`, the cytotoxicity call is “inactive”. Take `C[C@H]1CN([C@@H](C)CO)C(=O)c2cccc(NC(=O)Nc3cccc4ccccc34)c2O[C@H]1CN(C)Cc1ccc(-c2ccccc2)cc1`: the cytotoxicity call was “inactive”. `Cc1ccc(S(=O)(=O)N(C)C[C@@H]2OCCCC[C@@H](C)Oc3ccc(NC(=O)c4ccccc4)cc3C(=O)N([C@@H](C)CO)C[C@@H]2C)cc1`: the cytotoxicity call was “inactive”. `O=C(NCc1nc2ccccc2[nH]1)C1=C[C@@H](c2ccc(C(F)(F)F)cc2)C[C@@H](OCc2ccc(CO)cc2)O1`: the cytotoxicity call is “inactive”. `C[C@@H]1CN([C@@H](C)CO)C(=O)c2cccc(NC(=O)Nc3ccccc3)c2O[C@@H]1CN(C)Cc1ccc(Cl)c(Cl)c1`: the cytotoxicity call is “inactive”.

As for `CC(C)NC(=O)Nc1ccc2c(c1)C(=O)N([C@@H](C)CO)C[C@H](C)[C@@H](CN(C)CC1CCCCC1)OCCCC[C@H](C)O2`, the cytotoxicity call was “inactive”. On to `COCC(=O)Nc1ccc2c(c1)C(=O)N(C)C[C@H](OC)[C@@H](C)CN(C(=O)Cc1ccccn1)[C@H](C)CO2`, for which the cytotoxicity call is “active”. As for `CC(C)NC(=O)N(C)C[C@@H]1OCc2cnnn2CCCC(=O)N([C@H](C)CO)C[C@H]1C`, the cytotoxicity call is “inactive”. `C[C@H](CO)N1C[C@H](C)[C@@H](CN(C)Cc2ccc(Cl)c(Cl)c2)OCCCC[C@H](C)Oc2ccc(NC(=O)NC3CCCCC3)cc2C1=O`: the cytotoxicity call was “active”.

Turning to `COc1ccc(NC(=O)O[C@H]2[C@H](OC(=O)Nc3ccccc3-c3ccccc3)[C@@H](OC(=O)Nc3ccccc3-c3ccccc3)[C@@H](OC)O[C@@H]2COC(=O)NCCCCCC(=O)NO)cc1`, the cytotoxicity call was “inactive”. Turning to `C[C@@H]1CN([C@@H](C)CO)C(=O)c2cc(C#Cc3cccc(F)c3)cnc2O[C@H]1CN(C)CC1CCOCC1`, the cytotoxicity call was “inactive”. In the case of `C[C@H]1CN([C@@H](C)CO)C(=O)c2cccc(NC(=O)c3ccncc3)c2O[C@@H]1CN(C)S(=O)(=O)c1ccc(F)cc1`, the cytotoxicity call is “inactive”. As for `C[C@@H]1CN([C@@H](C)CO)C(=O)c2cc(NC(=O)Nc3cccc4ccccc34)ccc2O[C@@H](C)CCCCO[C@H]1CN(C)Cc1ccc2c(c1)OCO2`, the cytotoxicity call was “active”. As for `COc1ccc2c3c(n(c2c1)C)[C@@H](CO)N(C[C@]13CN(Cc2ccncc2)C1)C(=O)CN1CCOCC1`, the cytotoxicity call was “inactive”.
